Compound activity deposited in PubChem BioAssay by National Center for Advancing Translational Sciences (NCATS).
The entries come from a sample that favours hits as a whole.
KDM5B inhibitor = Primary screen for KDM5B Histone Demethylases FDH-coupled qHTS | KDM5B demethylase, FDH-coupled NADH fluorescence (FDH is formaldehyde dehydrogenase) | Potency, µM (series often up to 57.7 µM), most hits filed as inhibitors | 220,000 tested, 2.6% active | Lysine-specific demethylase 5B (Homo sapiens), Q9UGL1; active = well fitted inhibition curve with a large enough effect; also: nearly all actives have a fitted effect of over 70% in size
Target sequence (Q9UGL1 whole entry, looked up): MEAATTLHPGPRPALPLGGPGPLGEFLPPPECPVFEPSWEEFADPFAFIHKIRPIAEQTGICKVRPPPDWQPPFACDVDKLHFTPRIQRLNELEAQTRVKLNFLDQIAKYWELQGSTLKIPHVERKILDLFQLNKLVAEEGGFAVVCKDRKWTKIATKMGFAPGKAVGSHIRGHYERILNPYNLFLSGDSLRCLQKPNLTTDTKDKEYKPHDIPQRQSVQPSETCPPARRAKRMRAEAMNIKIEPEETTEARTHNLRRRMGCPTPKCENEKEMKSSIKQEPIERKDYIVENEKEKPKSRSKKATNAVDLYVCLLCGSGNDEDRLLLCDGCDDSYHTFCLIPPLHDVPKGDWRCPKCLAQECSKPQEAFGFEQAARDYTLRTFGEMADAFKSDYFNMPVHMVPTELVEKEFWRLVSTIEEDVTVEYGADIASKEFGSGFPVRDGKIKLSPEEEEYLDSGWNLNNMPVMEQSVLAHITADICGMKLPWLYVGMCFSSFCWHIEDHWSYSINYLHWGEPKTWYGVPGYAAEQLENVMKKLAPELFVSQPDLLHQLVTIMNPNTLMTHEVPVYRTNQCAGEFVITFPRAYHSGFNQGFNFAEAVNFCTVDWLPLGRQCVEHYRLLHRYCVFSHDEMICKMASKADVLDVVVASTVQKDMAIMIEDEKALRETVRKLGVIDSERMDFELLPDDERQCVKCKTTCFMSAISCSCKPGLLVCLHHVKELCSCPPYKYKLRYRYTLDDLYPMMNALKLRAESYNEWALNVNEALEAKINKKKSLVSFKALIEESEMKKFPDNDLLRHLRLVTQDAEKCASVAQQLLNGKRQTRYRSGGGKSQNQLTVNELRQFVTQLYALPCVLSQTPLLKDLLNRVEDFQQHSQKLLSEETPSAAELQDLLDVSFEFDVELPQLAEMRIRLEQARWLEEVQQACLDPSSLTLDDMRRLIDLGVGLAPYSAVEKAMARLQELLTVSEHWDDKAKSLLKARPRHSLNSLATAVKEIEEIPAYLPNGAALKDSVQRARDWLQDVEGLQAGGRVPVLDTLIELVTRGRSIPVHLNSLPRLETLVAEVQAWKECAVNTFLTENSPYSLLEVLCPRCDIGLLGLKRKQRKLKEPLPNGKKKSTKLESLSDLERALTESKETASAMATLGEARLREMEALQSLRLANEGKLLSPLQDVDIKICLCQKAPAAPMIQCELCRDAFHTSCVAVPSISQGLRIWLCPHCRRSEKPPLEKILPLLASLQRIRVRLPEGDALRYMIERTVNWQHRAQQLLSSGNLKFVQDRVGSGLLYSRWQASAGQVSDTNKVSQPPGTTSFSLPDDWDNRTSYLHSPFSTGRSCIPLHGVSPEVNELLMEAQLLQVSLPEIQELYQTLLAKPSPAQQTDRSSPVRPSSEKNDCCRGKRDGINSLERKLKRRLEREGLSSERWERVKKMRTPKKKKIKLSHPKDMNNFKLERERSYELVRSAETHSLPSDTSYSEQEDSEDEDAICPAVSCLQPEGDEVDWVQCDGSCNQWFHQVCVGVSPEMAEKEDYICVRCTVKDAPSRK
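Here, H3K4me3 peptide (12.5 µM in substrate mix) is demethylated by KDM5BΔAP, 200 nM final, after 10 min compound exposure. Formaldehyde product is coupled through FDH (0.25 U/mL in mix) to NADH fluorescence; 30-min ΔRFU feeds dose-response curves.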
Hits are given with their value; n = inactive.

SMILES | KDM5B inhibitor
Cc1ccc(C)c(CS(=O)CCC(=O)Nc2ccccc2)c1 (stereo not given) | n
O=C(NCc1ccnc2[nH]ccc12)c1cccc(Cl)c1 | 35µM
CCCNC(=O)CNC(=O)c1nn(Cc2ccccc2)c(=O)c2ccccc12 | n
CC(=O)Nc1cccc(-c2ccnc(-c3nnc(C)n3Cc3ccccc3)c2)c1 | n
O=C(CCc1ccsc1)NC1CCSc2ccc(F)cc21 (stereo not given) | n
O=C(c1ccccc1F)N1C[C@@H](CO)[C@H](c2nc(C3CC3)no2)C1 | n
CCc1c(C)sc(NC(=O)c2cc(-c3cccc(C)c3)nc3ccccc23)c1C#N | n
COc1ccccc1-c1cc(C(=O)N2CCOCC2)c2cnn(C)c2n1 | n
COc1ccc(CNC(=O)c2sc(-c3ccc(C)cc3)nc2C)cc1 | n
O=C1Nc2ccccc2CN(CC2CCCC2)C12CCNC2 (stereo not given) | 89µM
COCCNC(=O)c1ccc2c(c1)N(C)C(CC(=O)Nc1ccc(N)nc1)CO2 (stereo not given) | 22µM
Cc1cncc(NC(=O)CC2COc3ccc(C(=O)N(C)C)cc3N2C)c1 (stereo not given) | n
O=C(c1csc(N2CCN(c3ccccc3)CC2)n1)N1CCN(c2ccccn2)CC1 | n
Cc1nn(CC(=O)NCc2ccccc2)c(=O)c2nc(C(C)C)sc12 | n
CC(C)(C)C(=O)NC(c1ccc(Cl)cc1)c1cccnc1 (stereo not given) | n
O=C(COc1ncnc2ccc(Br)cc12)Nc1cccc(Br)c1 | n
COc1ccc(N2CC(c3noc(-c4ccc5c(c4)OCO5)n3)CC2=O)cc1 (stereo not given) | 32µM
CC1(NC(=O)CCc2ncc(-c3ccccc3)o2)CCS(=O)(=O)C1 (stereo not given) | n
O=C(CCC1CCCN(S(=O)(=O)c2ccccc2F)C1)NCCN1CCOCC1 (stereo not given) | 20µM
COc1cccc(CN2Cc3nc(-c4cc5ccccc5o4)ccc3OCC2=O)c1 | 50.1µM
COCCNC(=O)c1c(C)oc2c1CN(Cc1cccc(F)c1)CC2 | n
O=C(c1ccc(F)c(F)c1)N1CCCC(n2cc(-c3nc(C4CC4)no3)nn2)C1 (stereo not given) | n
Fc1cccc(OCc2cc(-c3ccccc3)on2)c1 | n
Cc1ccc2nc(/C=C/c3ccc([N+](=O)[O-])cc3)ccc2c1 | n
COc1ccc(-n2nc(C(=O)NCC(=O)Nc3cc(OC)c(OC)c(OC)c3)c3ccccc3c2=O)cc1Cl | n
SMILES | KDM5B inhibitor
COc1cccc(CNC(=O)c2ccc3c(c2)NC(=O)CS3)c1 | n
CCc1ccc(NC(=O)CSc2cn(CC(=O)N3CCCC3)c3ccccc23)cc1 | n
CCCc1cc(=O)oc2cc(OCC(=O)O)c(Cl)cc12 | n
CCc1ccc(NC(=O)Cc2cn(C)c3ccccc23)cc1 | n
CCCc1cc(C(=O)N2CCC(=O)N(CC3CC3)C(C(C)C)C2)cs1 (stereo not given) | n
Cc1cc(C[C@@H]2COC[C@@H]2NC(=O)Cn2ncc3ccccc32)on1 | n
C=CCN1CCN(c2ccc(C(F)(F)F)cn2)CC1 | n
Cc1cc(-c2cnc3[nH]cc(CC(=O)NCc4cccnc4)c3c2)ccn1 | n
CC(C)CCNC(=O)C12CC3CC(C1)CC(c1ccccc1)(C3)C2 | n
COc1ccc(CNC(=O)c2noc(-c3ccc(C)cc3)n2)cc1OC | n
O=C(NCc1ccccc1Cl)C1CCN(c2ncnc3nc[nH]c23)CC1 | n
CC(C)C(=O)N1CCc2c(n(Cc3cccnc3)n(CCc3ccccc3)c2=O)C1 | n
CC1=NS(=O)(=O)NC(C)=C1CCC(=O)Nc1ccc(C)c(C)c1 | n
CC1(COCC2CC2)COc2ccc(C(=O)NCc3cccc(F)c3)cc2N1 (stereo not given) | 40µM
CCN(Cc1ccc2c(c1)OCO2)C(=O)NCc1nc(C)cs1 | n
CSc1ccccc1NC(=O)CC1CC2CCC1C2 (stereo not given) | n
O=C(NCCc1ccncc1)c1ccc(-c2nnc3ccc(NC(=O)C4CCC4)cn23)cc1 | 28µM
CCC1(C(=O)NCc2cccc(F)c2)CCCCC(=O)N1 (stereo not given) | n
CCCCCCCCCCCCCCCCNC(=O)CC#N | n
Cc1sc2ncn(Cc3nc(-c4ccco4)no3)c(=O)c2c1C | n
C=CCN1CCN(C(=O)c2nnn3cc(-c4ccccc4)[nH]c(=O)c23)CC1 | 28.2µM
O=C([C@@H]1CCCN1Cc1cc(=O)c2cc(F)ccc2[nH]1)N1CCCCC1 | 28µM
CCC(Oc1ccc(F)cc1)C(=O)Nc1cc(C(C)(C)C)on1 (stereo not given) | n
COc1nccnc1NC1CCN(C(=O)c2n[nH]c3c2CCCC3)CC1 | 31.6µM
O=C(c1ccn[nH]1)N1CC(c2ncc3c(-c4cccc(C(F)(F)F)c4)nccn23)C1 | n
SMILES | KDM5B inhibitor
CN1CCCC1COc1ccc2c(n1)CN(Cc1ccc(C(F)(F)F)cc1)C(=O)CO2 (stereo not given) | n
CC1(C(=O)NC2CC2)CCc2cnc(Nc3ccccc3)nc21 (stereo not given) | n
Cc1nc2c(=O)n(-c3ccc(F)cc3F)nc(C)c2s1 | n
COc1ccccc1-c1nc(C2CC(=O)N(c3ccc(C)cc3)C2)no1 (stereo not given) | n
CC(=O)Nc1ccc2nnc(-c3ccc(C(=O)N4CCCCCC4)cc3)n2c1 | 14µM
Cc1ccc(S(=O)(=O)NC2CCN(S(C)(=O)=O)CC2)cc1 | n
O=C(Nc1ccc(-c2cccc(F)c2)cc1)C1CCCN1Cc1ccc(CO)o1 (stereo not given) | n
CCNc1ncnc2sc3c(c12)CCN(Cc1ccncc1)C3 | 25µM
CCCOc1c(Cl)cc(/C=C(/C#N)C(=O)OC)cc1OCC | n
COCCN1C(=O)c2cccn2CC1CNC(=O)c1ccsc1 (stereo not given) | n
CC(=O)c1ccc(NC(=O)COc2ccccc2-c2nc(C(C)C)no2)cc1 | n
O=C(O)C(c1c[nH]c2cc(F)ccc12)N1CCN(c2ccccc2)CC1 (stereo not given) | n
Cc1nc2c(c(-c3ccc(O)cc3)n1)CN(CC1CC1)CC2 | n
COCCN[C@H]1C[C@@H]2c3[nH]c4ccccc4c3C[C@@H](C(=O)OC)N2[C@H](c2ccccc2)C1 | 28µM
O=C(CN1Cc2nc(-c3ccsc3)ccc2OCC1=O)N1CCCC1 | n
C=CCNc1nc(C(=O)OCC(=O)c2ccc(C(C)(C)C)cc2)cs1 | n
CN(C)[S+](=O)([O-])c1ccc2c(c1)OCCN(Cc1cccnc1)C2 | n
CCN(C(=O)Cn1nc(-c2ccc(Br)cc2)ccc1=O)c1cccc(C)c1 | n
COc1nccnc1NC1CCNCC1 | 15.8µM
Cc1noc(C)c1-c1cc(-c2ccccc2F)cn2cncc12 | 35µM
COc1cccc(Nc2ncc3c(n2)C(C)(C(=O)N2CCN(c4ccccn4)CC2)CC3)c1 (stereo not given) | n
Nc1nc(Nc2ccc(F)cc2)sc1C(=O)c1ccc(Cl)cc1 | n
CN1CCC2(C1)CN(Cc1ccccc1)c1ccc(C(=O)NC3CC3)cc12 (stereo not given) | 35.5µM
CN1[C@@H](CCC(=O)NCc2cccnc2)CNC(=O)[C@@H]2[C@H]1CCN2Cc1cccc(OC(F)(F)F)c1 | n
C=CCOC(=O)Nc1nc2c(s1)C[C@@H]1[C@](C)(CO)[C@H](O)CC[C@@]1(C)[C@@H]2CC(=O)N1CCCCC1 | n
O=C(NCc1cnccn1)c1nc(-c2ccccc2)cc2[nH]ccc12 | n
COc1cc(CC(=O)N2Cc3[nH]cnc3CC2C(=O)O)cc(OC)c1OC (stereo not given) | n
